Whole data set: some 4,100 sequences, median “RBNS R-value (6-mer enrichment in protein-bound RNA vs input library)” near 0.96, cut for the highest 2% near 2.4. This excerpt belongs to a sample that is enriched for the highest values.
Tested on: PyIESI-1 RRM domain (Plasmodium yoelii PY17X_0911200 aa 795-956, GST fusion)
Test: RBNS R-value (6-mer enrichment in protein-bound RNA vs input library) (ratio); higher = stronger binding preference; the methods of the paper give 50 / 100 / 500 nM protein instead
Method: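 RNA Bind-n-Seq: recombinant GST-tagged IESI-1 RRM domain was incubated at room temperature with a random 40-nt in vitro transcribed RNA library at 250, 500 or 1000 nM protein. Bound RNA was pulled down on glutathione beads and sequenced. R-value is the enrichment of each 6-mer in the bound RNA relative to the input library. Each 6-mer sits inside the random 40-mer context, not as an isolated oligo. Values are replicate 1 only.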

Sequence | RBNS R-value (protein concentration: 250 nM) | RBNS R-value (protein concentration: 500 nM) | RBNS R-value (protein concentration: 1000 nM)
GUGAAA | 0.997 | 0.961 | 0.925
GAAUGA | 2.5 | 2.31 | 2.3
UGUUUC | 0.901 | 0.972 | 0.97
AAUUGU | 0.811 | 0.836 | 0.821
CUGCCA | 1.03 | 1.05 | 1.07
CAUUAA | 0.41 | 0.435 | 0.403
ACCGCG | 1.03 | 1.03 | 1.04
UCUUGC | 1.12 | 1.17 | 1.18
GGGUUU | 0.955 | 0.992 | 0.97
AUCCCU | 0.892 | 0.921 | 0.934
UCGCGU | 0.843 | 0.85 | 0.835
AGAUGC | 1.47 | 1.52 | 1.65
UUUGUU | 0.893 | 0.907 | 0.907
CAUGGC | 1.06 | 1.08 | 1.1
AGAUGA | 2.69 | 2.61 | 2.72
UACGGA | 0.876 | 0.89 | 0.885
AGGAUC | 0.785 | 0.788 | 0.757
AUGCAG | 1.15 | 1.16 | 1.18
UGAUGG | 5.96 | 5.24 | 5.21
CGAUGU | 2.03 | 2.04 | 2.13

Sequence | RBNS R-value (protein concentration: 250 nM) | RBNS R-value (protein concentration: 500 nM) | RBNS R-value (protein concentration: 1000 nM)
GCGAUU | 2.19 | 2.21 | 2.28
AACCUG | 1.37 | 1.36 | 1.38
UGAUAC | 3.65 | 3.59 | 3.96
UGCUGA | 2.04 | 1.98 | 1.99
GUAAAA | 0.762 | 0.753 | 0.701
AGAUGG | 1.49 | 1.46 | 1.49
UACUAC | 0.519 | 0.53 | 0.491
CGAACC | 1.09 | 1.06 | 1.06
CAUGUG | 1.02 | 1.04 | 1.03
GGAUGC | 1.08 | 1.04 | 1.08
GCCAGU | 0.86 | 0.901 | 0.892
CCGAUU | 2.3 | 2.23 | 2.34
GUGGCG | 0.953 | 0.954 | 0.937
UUCGAU | 1.93 | 1.95 | 2.08
AUAUGA | 1.78 | 1.74 | 1.84
GGAGCG | 1.01 | 1.01 | 0.994
UAGAUG | 1.64 | 1.65 | 1.73
GAUUCC | 2.42 | 2.37 | 2.49
GUCAAC | 0.681 | 0.708 | 0.688
UUUACC | 0.764 | 0.778 | 0.794

Sequence | RBNS R-value (protein concentration: 250 nM) | RBNS R-value (protein concentration: 500 nM) | RBNS R-value (protein concentration: 1000 nM)
UGGCCA | 1.26 | 1.22 | 1.24
GAUGCA | 2.66 | 2.5 | 2.68
CCGGUC | 0.872 | 0.923 | 0.916
AUGAUG | 8.6 | 7.43 | 7.47
UUGCAC | 1.32 | 1.29 | 1.31
GGGGGA | 1.03 | 1.05 | 1.01
CCGGUG | 1.11 | 1.14 | 1.12
AAUGGG | 1.06 | 1.06 | 1.03
GAUGCG | 2.54 | 2.45 | 2.52
AAGGCU | 0.979 | 0.991 | 0.95
AAUCAC | 0.701 | 0.714 | 0.718
UAUGAG | 0.865 | 0.899 | 0.898
GAUGCC | 2.7 | 2.6 | 2.86
AUUCGC | 1.47 | 1.43 | 1.46
UCAUUU | 0.748 | 0.785 | 0.825
GAUGCU | 2.48 | 2.42 | 2.51
CAUUCC | 0.948 | 0.975 | 0.997
UGAUAG | 4.53 | 4.33 | 4.55
